# Screening results deposited in PubChem BioAssay by National Center for Advancing Translational Sciences (NCATS).
# This is a sample that favours compounds with a hit; in the whole collection about 2.5% have one here.
# GALK inh: inhibitors of human galactokinase (GALK) | recombinant GALK, Kinase-Glo ATP luminescence, 1 h | 44,000 tested, under 10 active | Potency, µM (series often up to 57.5 µM), for inactives: top-dose activity, negative = inhibition, actives largely listed as inhibitors;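 note: plate controls were full GALK reaction for no effect and reaction lacking GALK for full effect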
#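 Human GALK (5 nM) was incubated with 35 uM ATP and 100 uM galactose in 20 mM HEPES pH 8.0 with MgCl2, NaCl, DTT and BSA for 1 h at room temperature. Remaining ATP was measured by Kinase-Glo Plus luminescence.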
# NTMT1 inh: NTMT1 methyltransferase inhibition | AID 1645870 | 59,000 compounds, 2.5% hits | Q9BV86 | NTMT1 MTase-Glo SAH luminescence, purified enzyme | Potency, µM (top dose mostly 114 µM), inactives show at the highest dose activity change, negative = inhibition, usual class: inhibitors;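 note: potency is the fitted concentration of half-maximal effect; plate controls were DMSO vehicle for no effect and no enzyme for full effect; nearly all actives have a fitted effect of over 65% in size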
# FH mod: Identification of activators of human fumarate hydratase by quantitative high-throughput screening; 54,000 compounds, 0.22% hits; Potency, µM (doses to about 79.9 µM), for the others: at the highest dose activity change, negative = inhibition, usual class: inhibitors; FH coupled MDH/diaphorase resazurin fluorescence, 15 min; Fumarate hydratase, mitochondrial (Homo sapiens), P07954; note: potency is the fitted concentration of half-maximal effect; % is set by controls: 0 for no effect and ±100 for the full control effect; the screen sought activators but most active calls are inhibition curves; nearly all actives have a fitted effect of over 45% in size
# Target sequence (P07954 whole entry, looked up): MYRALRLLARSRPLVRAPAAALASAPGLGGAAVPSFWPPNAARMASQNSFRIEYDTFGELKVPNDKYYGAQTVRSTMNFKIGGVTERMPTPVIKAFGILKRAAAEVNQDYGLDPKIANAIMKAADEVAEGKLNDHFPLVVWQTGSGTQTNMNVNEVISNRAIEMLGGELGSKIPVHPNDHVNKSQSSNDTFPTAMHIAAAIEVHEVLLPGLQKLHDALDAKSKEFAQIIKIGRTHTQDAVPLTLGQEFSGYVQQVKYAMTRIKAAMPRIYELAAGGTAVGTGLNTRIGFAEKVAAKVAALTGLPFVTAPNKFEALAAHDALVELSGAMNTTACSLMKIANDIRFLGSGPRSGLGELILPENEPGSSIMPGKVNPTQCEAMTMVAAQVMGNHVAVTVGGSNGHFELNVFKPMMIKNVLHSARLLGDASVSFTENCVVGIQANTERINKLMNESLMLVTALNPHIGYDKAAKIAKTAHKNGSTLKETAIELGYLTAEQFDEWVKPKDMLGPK
# HTT promoter inh: HTT promoter inhibition | HEK293 HTT promoter firefly luciferase reporter, 24 h | Potency, µM (doses to about 57.5 µM), inactives show top-dose activity change, negative = inhibition, hits mostly inhibitors | 48,000 compounds, 0.93% hits; note: potency is the fitted concentration of half-maximal effect; nearly all actives have a fitted effect of over 50% in size
#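 HEK293 luciferase promoter-reporter cells (2,500/well) plated 24 h, then compounds added at up to 57.5 uM final for 24 h at 37 °C. Firefly luminescence by Dual-Glo, normalized to vehicle (0%) and zero RLU (-100%).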
# HTT-AS act: activators of huntingtin-antisense promoter activity | HEK293 HTT-AS promoter firefly luciferase reporter, 24 h; response scale: percent change from vehicle, -100% = no light | Potency, µM (titrated, usually from 57.5 µM), inactives show at the highest dose activity change, positive = activation, usual class: activators | 48,000 compounds, 0.24% hits; note: potency is the fitted concentration of half-maximal effect; nearly all actives have a fitted effect of over 55% in size
#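 HEK293 luciferase promoter-reporter cells (2,500/well) plated 24 h, then compounds added at up to 57.5 uM final for 24 h at 37 °C. Firefly luminescence by Dual-Glo, normalized to vehicle (0%) and zero RLU (-100%).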
# Sfp PPTase inh: Sfp PPTase inhibition, chemistry optimization | shares compounds with NTMT1 inh | purified Sfp PPTase enzyme activity, qHTS | Potency, µM (titrated, usually from 114 µM), for the others: top-dose activity change, negative = inhibition, hits mostly inhibitors | 230 compounds, 78% hits | AID 540350
# Bsub HM489 growth: reduces growth of B. subtilis HM489 strain | Potency, µM (highest dose often 114 µM), without a hit: at the top dose activity change, negative = inhibition, usual class: inhibitors | 220 compounds, 50% hits | B. subtilis HM489 (acpS-) growth, BacTiter-Glo, 5 h | shares compounds with NTMT1 inh | AID 540353
# Sfp PPTase gel: inhibitors of Bacillus subtilis Sfp PPTase, gel-based followup. shares compounds with NTMT1 inh. purified Sfp PPTase, gel-based product detection. Potency, µM (top dose mostly 250 µM), without a hit: at the highest dose activity change, negative = inhibition, usual class: inhibitors. 220 compounds, 54% hits
# Sfp inh gel: confirmation of Bacillus subtilis Sfp PPTase inhibitors; shares compounds with NTMT1 inh; purified Sfp PPTase, gel-based product detection; Potency, µM (titrated, usually from 250 µM), inactives show top-dose activity change, negative = inhibition, actives largely listed as inhibitors; 45 compounds, 90% hits; AID 602362
# Sfp SAR2: inhibits B. subtilis Sfp PPTase in second SAR round. shares compounds with NTMT1 inh. purified Sfp enzyme, PPTase activity, qHTS. Potency, µM (top dose mostly 57.1 µM), for inactives: at the highest dose activity change, negative = inhibition, hits mostly inhibitors. 230 compounds, 87% hits
# hGST ctr: counter-screen for Sfp PPTase inhibitors: hGST A1-1 inhibition; shares compounds with NTMT1 inh; hGST A1-1 enzyme activity counter-screen, qHTS; Potency, µM (highest dose often 114 µM), for the others: at the highest dose activity change, negative = inhibition, most hits filed as inhibitors; 55 tested, under 10 active; AID 602391
# HSD17B4 counter: inhibits human HSD17B4, off-target for HPGD inhibitors | shares compounds with NTMT1 inh | purified HSD17B4, estradiol/NAD+, NADH fluorescence | Potency, µM (titrated, usually from 57.1 µM), for inactives: at the top dose activity change, negative = inhibition, actives largely listed as inhibitors | 230 compounds, 10% hits | AID 743187
# ALDH1A1 inh: inhibits human ALDH1A1, off-target for HPGD inhibitors; shares compounds with NTMT1 inh; Potency, µM (titrated, usually from 57.1 µM), without a hit: at the highest dose activity change, negative = inhibition, most hits filed as inhibitors; recombinant ALDH1A1, NADH fluorescence, propionaldehyde/NAD+; 230 compounds, 93% hits
# * hit, by the source's call; ? = inconclusive; . = not tested or not shown; [ ] = another dose, or the depositor's remark. Calls come from the whole dose curve; as a rule, active = well fitted curve in the direction sought with a large enough effect; inconclusive = small, poorly fitted or top-dose-only effect, or another doubt; inactive = no such curve, though single readings can be large; an effect the other way counts as inactive or inconclusive.
SMILES,GALK inh,NTMT1 inh,FH mod,HTT promoter inh,HTT-AS act,Sfp PPTase inh,Bsub HM489 growth,Sfp PPTase gel,Sfp SAR2,HSD17B4 counter,ALDH1A1 inh,others
Cc1ccnc(NC(=S)N2CC3CN(c4cccc(C(F)(F)F)c4)CC3C2)c1 (stereo unspecified),.,?,.,.,.,3.73µM*,5.91µM*,4.78µM*,0.73µM*,-16.9%,7.64µM*,Sfp inh gel=1.7µM*;hGST ctr=?
CC(C)(C)OC(=O)NCCOCCOCCOc1cccc(-n2ncc3c2CCCC3NC(=O)c2ccccn2)c1 (stereo unspecified),.,3.2%,.,.,.,.,.,.,.,.,.,
O=C(O)c1ccc(NC(=O)c2ccc(Br)c(S(=O)(=O)N3CCCC3)c2)cc1,0.6%,-4.9%,1.6%,-7.8%,-16.2%,.,.,.,.,.,.,
c1ccc2c(-c3cnn4cc(-c5ccc(OCCN6CCOCC6)cc5)cnc34)ccnc2c1,.,-15.0%[57.5 µM],.,.,.,.,.,.,.,.,.,
Cc1ccnc(NC(=S)NC2CN(c3cccc(C(F)(F)F)c3)C2)c1,.,-2.4%[57.5 µM],.,.,.,?,37.3µM*,13.3%,?,18.3%,-25.1%,
COc1cccc(NC(=S)N2CCN(c3ccc(C(F)(F)F)cc3[N+](=O)[O-])CC2)n1,.,?,.,.,.,?,?,31.6µM*,1.45µM*,-14.4%,1.52µM*,
O=C1CCCC2=C1C(c1[nH]ncc1Br)N=C(Nc1nc3ccccc3o1)N2 (stereo unspecified),.,1.9%,.,.,.,.,.,.,.,.,.,
Cc1cc(=O)oc2c(C=O)c(O)ccc12,.,9.2%[57.5 µM],-10.6%,.,.,.,.,.,.,.,.,
COc1ccc(-c2coc3cc(O)cc(O)c3c2=O)cc1,.,-33.8%[57.5 µM],-20.3%[53.3 µM],17.5%,?,.,.,.,.,.,.,
Cc1cc(NS(=O)(=O)c2ccc(NC(=O)CCc3ccc(Cl)c(Cl)c3)cc2)no1,.,11.4%,.,.,.,.,.,.,.,.,.,
Cc1ccc(Cl)cc1N1CCN(CCCNC(=O)c2ccc3nc(N4CCCCC4)sc3c2)CC1,-2.4%,?,?,?,-36.3%,.,.,.,.,.,.,
Cc1ccnc(NC(=S)NC2CCN(c3cccc(C(F)(F)F)c3)CC2)c1,.,.,.,.,.,?,?,?,?,24.1µM*,19.2µM*,
